Assay results: ChEMBL document CHEMBL3433997, “St. Jude Leishmania screening dataset” (2016)
“And” between values parts separate entries of the source, which are not always exact repeats. Identical values can stand only once.

biological target: Hexose transporter 1 (Plasmodium falciparum) (UniProt O97467); test: ST_JUDE_LEISH: Cytotoxicity at 2uM final concentration against transgenic Leishmania Mexicana promastigotes LmPfHT that are glucose transport deficient and complemented with the Plasmodium falciparum hexose transporter. Activity is measured by DNA content using SYBR green in vitro; type: functional

Structure (SMILES)	inhibition
Nc1cccc(CNCc2cccc(-c3ccc(-c4nc5ccccc5[nH]4)cc3)c2)c1	-0.89%
O=[N+]([O-])c1ccc(-n2nc(Cc3ccccc3)n(Cc3cccc(F)c3)c2=S)c(C(F)(F)F)c1	3.14%
OCC(c1ccccc1)n1c(COc2ccc(Cl)cc2)nc2c(OCCCN3CCCCC3)cccc21 (stereo not given)	9.11%
c1ccc2[nH]c(-c3ccc(-c4ccc(CN5CCC(N6CCCCC6)CC5)cc4)s3)nc2c1	-0.81%
CC(=O)Nc1cccc(NC(=O)CSc2ccc(-c3nc4ccccc4[nH]3)cn2)c1	-0.63%
O=C(Nc1ccc(F)c(Cl)c1)c1cc([N+](=O)[O-])cc2cn[nH]c12	-0.66%
Cc1nnc(N2C(=N)SC(=Cc3ccc(-c4ccc(OC(F)(F)F)cc4)o3)C2=O)s1	2.59%
O=C(Nc1cccc(-c2ccc(-c3nc4cc(F)ccc4[nH]3)cc2)c1)c1cccnc1	7.21%
O=C(NCCN1CCCC1)c1cccc(-c2ccc(-c3nc4cc(F)ccc4[nH]3)s2)c1	2.37%
Cc1n[nH]c2ccc(-c3ccc4nccc(N5CCC(N)CC5)c4c3)cc12	-0.1%
CCOC(=O)C1=C(C)NC2=C(C(=O)CC(C)(C)C2)C1c1ccc(Br)cc1 (stereo not given)	0.63%
CC1(C)NC(N)=NC(=N)N1OCCSc1ccccc1	3.7%
Cc1cc([N+](=O)[O-])ccc1NC(=O)Nc1cccc(C(F)(F)F)c1	3.9%
Fc1ccc(Nc2ccnc3cc(-c4cccc(CN5CCCCC5)c4)ccc23)c(Cl)c1	3.95%
O=c1c2ccccc2[nH]c2nc3ccccc3c(Nc3ccccc3)c12	12.5%
Cc1cccc2nc(-c3ccc(-c4ccc(CNCc5ccc(CN)cc5)cc4)cc3)[nH]c12	5.94%
COc1ccc2nc(N=C3NC4(c5ccccc5)NC(=Nc5nc6ccc(OC)cc6[nH]5)NC4(c4ccccc4)N3)[nH]c2c1 (stereo not given)	-0.84%
COc1ccccc1/C=C/C(=O)N(C)C1CCN(CCCCCNC(=O)/C=C/c2ccc(Cl)c(Cl)c2)C1 (stereo not given)	1.04%
COc1ccc2nc3cc(Cl)ccc3c(NCCCO)c2c1	0.85%
FC(F)(F)c1cc(Nc2ncnc3ccc(Br)cc23)ccc1OCc1ccccc1	3.97%

Structure (SMILES)	inhibition
ON=C1CCc2cc(-c3nc(-c4ccc(OCCN5CCCCC5)cc4)[nH]c3-c3ccncc3)ccc21	-1.49%
C=C[C@H]1CN(CCCCCCC)CC[C@H]1CC(O)Cc1ccnc2cc(O)c(OC)cc12 (stereo not given in full)	-0.12%
Cc1ccc(NC(=O)c2ccc3ncccc3c2)cc1OC1CCN(CCC(C)C)CC1	2.35%
CCC(ON1C(N)=NC(N)=NC1(C)C)c1ccccc1 (stereo not given)	-0.45%
Cc1c(C(=O)NCc2ccncc2)sc2nc(-c3cccc([N+](=O)[O-])c3)cn12	-1.39%
CCCCCCN1CCCN(Cc2ccc(C(=O)Nc3ccc(C)c(F)c3)cc2)CC1	7.68%
CCN1CCC(N(Cc2ccc(-c3ccc(C(F)(F)F)cc3)cc2)C(=O)Cn2c(CCc3cccc(F)c3F)cc(=O)c3ccc(OCc4ccccc4)cc32)CC1	3.24%
COc1ccc2ncc(F)c(CCN3CC(O)C(CNCc4nc5c(cc4Cl)OCC(=O)N5)C3)c2n1 (stereo not given)	-1.18% and 4.64% and 0.49%
COc1ccc(N2CCN(CCCCNC(=O)c3ccc(NC(=O)c4ccc(C(F)(F)F)cc4)cc3)CC2)c(OC)c1	8.75%
O=C(Nc1ccc(N2CCN(Cc3c[nH]c4cc(F)ccc34)CC2)cc1)c1ccccc1-c1ccc(C(F)(F)F)cc1	4.06%
Cc1cc(=NN=Cc2ccccc2F)c2ccccc2[nH]1	4.77%
COc1ccc(CN2CCC(CNCCc3ccccc3Oc3ccccc3)CC2)cc1	-1.31%
CCCc1ccc(S(=O)(=O)NC2CCN(c3ccnc(Nc4ccc(OC)cc4)n3)C2)cc1 (stereo not given)	9.89%
Cc1ccc(-c2ccc(NC(=O)N3CCc4cc(Br)c(N5CCN(C)CC5)cc43)cc2)cn1	1.29%
Cc1[nH]c(C)c(-c2ccc(-c3ccccc3F)nc2)c(=O)c1Br	4.24%
c1nc(CCNc2nc(Nc3ccc4c(c3)OCO4)nc(NC3CCCC3)n2)c[nH]1	2.73%
CC(C)CCNC(=O)C1Cc2c([nH]c3ccc(Br)cc23)C2(CCN(CCc3ccccc3)CC2)N1 (stereo not given)	0.42%
Cn1cccc1C(=O)C(=O)Nc1ccc(-c2ccc(-c3nc4cc(F)ccc4[nH]3)cc2)cc1	-0.07%
CN(C)CCCN(C)c1cccc2c1nc(-c1cccnc1)n2CCNCc1ccccc1	7.52%
CN(C(=O)Nc1ccc(F)cc1)C1CCN(CCCCCNC(=O)/C=C/c2ccc(Cl)c(Cl)c2)CC1	1.65%

biological target: Glucose transporter (Leishmania mexicana) (UniProt O61059); test: ST_JUDE_LEISH: Cytotoxicity at 2uM final concentration against transgenic Leishmania Mexicana promastigotes LmGT2 that are glucose transport deficient and complemented with the L. Mexicana glucose transporter 2. Activity is measured by DNA content using SYBR green in vitro; type: functional

Structure (SMILES)	inhibition
Nc1cccc(CNCc2cccc(-c3ccc(-c4nc5ccccc5[nH]4)cc3)c2)c1	-0.37%
O=[N+]([O-])c1ccc(-n2nc(Cc3ccccc3)n(Cc3cccc(F)c3)c2=S)c(C(F)(F)F)c1	-0.25%
OCC(c1ccccc1)n1c(COc2ccc(Cl)cc2)nc2c(OCCCN3CCCCC3)cccc21 (stereo not given)	6.47%
c1ccc2[nH]c(-c3ccc(-c4ccc(CN5CCC(N6CCCCC6)CC5)cc4)s3)nc2c1	-1.09%
CC(=O)Nc1cccc(NC(=O)CSc2ccc(-c3nc4ccccc4[nH]3)cn2)c1	-0.27%
O=C(Nc1ccc(F)c(Cl)c1)c1cc([N+](=O)[O-])cc2cn[nH]c12	-2.22%
Cc1nnc(N2C(=N)SC(=Cc3ccc(-c4ccc(OC(F)(F)F)cc4)o3)C2=O)s1	3.61%
O=C(Nc1cccc(-c2ccc(-c3nc4cc(F)ccc4[nH]3)cc2)c1)c1cccnc1	6.47%
O=C(NCCN1CCCC1)c1cccc(-c2ccc(-c3nc4cc(F)ccc4[nH]3)s2)c1	3.1%
Cc1n[nH]c2ccc(-c3ccc4nccc(N5CCC(N)CC5)c4c3)cc12	-3.17%
CCOC(=O)C1=C(C)NC2=C(C(=O)CC(C)(C)C2)C1c1ccc(Br)cc1 (stereo not given)	0.59%
CC1(C)NC(N)=NC(=N)N1OCCSc1ccccc1	3.37%
Cc1cc([N+](=O)[O-])ccc1NC(=O)Nc1cccc(C(F)(F)F)c1	4.81%
Fc1ccc(Nc2ccnc3cc(-c4cccc(CN5CCCCC5)c4)ccc23)c(Cl)c1	3.3%
O=c1c2ccccc2[nH]c2nc3ccccc3c(Nc3ccccc3)c12	8.59%
Cc1cccc2nc(-c3ccc(-c4ccc(CNCc5ccc(CN)cc5)cc4)cc3)[nH]c12	2.77%
COc1ccc2nc(N=C3NC4(c5ccccc5)NC(=Nc5nc6ccc(OC)cc6[nH]5)NC4(c4ccccc4)N3)[nH]c2c1 (stereo not given)	-0.87%
COc1ccccc1/C=C/C(=O)N(C)C1CCN(CCCCCNC(=O)/C=C/c2ccc(Cl)c(Cl)c2)C1 (stereo not given)	0.34%
COc1ccc2nc3cc(Cl)ccc3c(NCCCO)c2c1	2.01%
FC(F)(F)c1cc(Nc2ncnc3ccc(Br)cc23)ccc1OCc1ccccc1	3.84%

Structure (SMILES)	inhibition
ON=C1CCc2cc(-c3nc(-c4ccc(OCCN5CCCCC5)cc4)[nH]c3-c3ccncc3)ccc21	-1.7%
C=C[C@H]1CN(CCCCCCC)CC[C@H]1CC(O)Cc1ccnc2cc(O)c(OC)cc12 (stereo not given in full)	0.32%
Cc1ccc(NC(=O)c2ccc3ncccc3c2)cc1OC1CCN(CCC(C)C)CC1	4.09%
CCC(ON1C(N)=NC(N)=NC1(C)C)c1ccccc1 (stereo not given)	-3.19%
Cc1c(C(=O)NCc2ccncc2)sc2nc(-c3cccc([N+](=O)[O-])c3)cn12	-3.15%
CCCCCCN1CCCN(Cc2ccc(C(=O)Nc3ccc(C)c(F)c3)cc2)CC1	13.7%
CCN1CCC(N(Cc2ccc(-c3ccc(C(F)(F)F)cc3)cc2)C(=O)Cn2c(CCc3cccc(F)c3F)cc(=O)c3ccc(OCc4ccccc4)cc32)CC1	3.52%
COc1ccc2ncc(F)c(CCN3CC(O)C(CNCc4nc5c(cc4Cl)OCC(=O)N5)C3)c2n1 (stereo not given)	-0.57% and 3.05% and -1.68%
COc1ccc(N2CCN(CCCCNC(=O)c3ccc(NC(=O)c4ccc(C(F)(F)F)cc4)cc3)CC2)c(OC)c1	9.19%
O=C(Nc1ccc(N2CCN(Cc3c[nH]c4cc(F)ccc34)CC2)cc1)c1ccccc1-c1ccc(C(F)(F)F)cc1	3.31%
Cc1cc(=NN=Cc2ccccc2F)c2ccccc2[nH]1	1.44%
COc1ccc(CN2CCC(CNCCc3ccccc3Oc3ccccc3)CC2)cc1	-2.59%
CCCc1ccc(S(=O)(=O)NC2CCN(c3ccnc(Nc4ccc(OC)cc4)n3)C2)cc1 (stereo not given)	9.64%
Cc1ccc(-c2ccc(NC(=O)N3CCc4cc(Br)c(N5CCN(C)CC5)cc43)cc2)cn1	2.24%
Cc1[nH]c(C)c(-c2ccc(-c3ccccc3F)nc2)c(=O)c1Br	1.41%
c1nc(CCNc2nc(Nc3ccc4c(c3)OCO4)nc(NC3CCCC3)n2)c[nH]1	0.99%
CC(C)CCNC(=O)C1Cc2c([nH]c3ccc(Br)cc23)C2(CCN(CCc3ccccc3)CC2)N1 (stereo not given)	0.26%
Cn1cccc1C(=O)C(=O)Nc1ccc(-c2ccc(-c3nc4cc(F)ccc4[nH]3)cc2)cc1	-0.45%
CN(C)CCCN(C)c1cccc2c1nc(-c1cccnc1)n2CCNCc1ccccc1	1.45%
CN(C(=O)Nc1ccc(F)cc1)C1CCN(CCCCCNC(=O)/C=C/c2ccc(Cl)c(Cl)c2)CC1	2.01%
